LASV entry inh: inhibitors of Lassa virus binding or cell entry | Lassa virus pseudotype entry inhibition, cell reporter | Potency, µM (doses to about 37.9 µM), for inactives: at the top dose activity change, negative = inhibition, most hits filed as inhibitors | 300,000 compounds, 1.2% hits; calls by dose curve; tested in HEK293 cells; note: potency is the fitted concentration of half-maximal effect; nearly all actives have a fitted effect of over 50% in size
MARV entry inh: blocks Marburg virus binding to or entry into cells; Marburg virus pseudotyped entry inhibition, cell reporter; Potency, µM (top dose mostly 37.8 µM), without a hit: at the highest dose activity change, negative = inhibition, most hits filed as inhibitors; 300,000 compounds, 1.8% hits; calls by dose curve; tested in HEK293 cells; note: potency is the fitted concentration of half-maximal effect
HCMV inh: blocks human cytomegalovirus replication | HFF cells, HCMV-luciferase reporter, 72 h; hits give low values | activity change, negative = inhibition, % at 57.5 µM | 410,000 compounds, 4.5% hits | AID 1259415; in the data active = activity change below about -60%; inconclusive = no clear call, values can overlap the other calls; inactive = above about -39%
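Compounds were evaluated in HFFs infected with an HCMV luciferase reporter virus (MOI 1 PFU/cell). Luciferase in lysates collected 72 h post infection served as the replication measure.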
HCV inhibitor: blocks hepatitis C virus | Potency, µM (series often up to 41.8 µM), for inactives: top-dose activity change, negative = inhibition, most hits filed as inhibitors | AID 651820 | Huh7.5.1 HCVcc-Cre infection, luciferase reporter, 44 h | 340,000 compounds, 3.4% hits; active = well fitted inhibition curve with a large enough effect; inconclusive = small, poorly fitted or top-dose-only effect, or another doubt; inactive = no such curve, though single readings can be large or run the other way; note: potency is the fitted concentration of half-maximal effect
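Reporter virus HCVcc-Cre (~0.5 moi) infects cells exposed to compound; seeding density 1,000 cells/well with 4 h settling beforehand. Luminescence, 15 sec read, taken 44 h post-infection following a 15 min RT substrate incubation.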
FMDV antiviral: blocks foot and mouth disease virus | 410,000 compounds, 1.2% hits | Potency, µM (doses to about 57.9 µM), inactives show at the highest dose activity change, negative = inhibition, actives largely listed as inhibitors | FMDV antiviral cell-based qHTS; calls by dose curve; tested in HEK293T cells; note: read-out not given here; potency is the fitted concentration of half-maximal effect; nearly all actives have a fitted effect of over 45% in size
Active calls of the source: *; ? = inconclusive; . = not tested or not shown; + = active, no number; [ ] = dose if it differs, or a comment. A selection: hits, their analogues and other compounds. The true share with any hit is near 7.9%. % is set by controls: 0 for no effect and ±100 for the full control effect.

SMILES	LASV entry inh	MARV entry inh	HCMV inh	HCV inhibitor	FMDV antiviral
Cc1ccccc1-c1noc(-c2ccccc2OCC(=O)Nc2ccccc2[N+](=O)[O-])n1	-17%[46.1 µM]	?	-1	.	-23%
OC(COc1ccccc1)CN1CCN(C(c2ccccc2)c2ccccc2)CC1 (stereo not drawn)	.	.	10	7.9µM*	-29%
NC(Cc1ccccc1)c1csc(NC(=O)c2cccc(OC(F)(F)F)c2)n1 (stereo not drawn)	.	.	-101*	.	?
Cc1ccc(NC(=O)CSc2ccccc2)cc1S(=O)(=O)N1CCCCC1	?	?	?	13µM*	?
CC(=O)/C(=C/Nc1ccc(Oc2ccccc2)cc1)c1ccccc1	?	3%	-77*	5%	-1%
O=C1c2[nH]nc(-c3ccccc3O)c2C(c2ccccc2)N1Cc1ccco1 (stereo not drawn)	1.5µM*	?	41	-18%	-23%
O=C(COc1cccnc1[N+](=O)[O-])NCCc1ccc(Cl)cc1Cl	-20%[46.1 µM]	-1%[46.1 µM]	-64*	8%	-8%
Cc1csc2nc(COC(=O)CNC(=O)c3ccccc3Cl)cc(=O)n12	27%[46.1 µM]	.	20	.	0%
COc1ccc(-c2cc(=O)c3c(OC)c(OC)c(OC)c(OC)c3o2)cc1OC	-26%	-49%	26	?	11%
O=C(Nc1ccc(CN2CCOCC2)cc1)c1cc(Br)ccc1Cl	.	.	-11	-12%	-9%
CCc1ccc2oc(-c3cccc(NC(=O)c4ccc(-c5cccc([N+](=O)[O-])c5)o4)c3)nc2c1	17%[46.1 µM]	?	66	.	33%
CCCc1cc(=O)oc2c3c(cc(OCC(=O)NCc4ccncc4)c12)OC(C)(C)CC3	.	.	-39	?	?
CN=C(c1ccc(C)cc1)n1c(=S)nc(-c2ccc(C)cc2)n(C)c1=S	17%	-14%[46.1 µM]	15	-9%	-6%
COc1ccc(NS(=O)(=O)c2ccc(C)c(C(=O)N(C)CCc3ccc(OC)c(OC)c3)c2)cc1	?	-10%	-17	?	-23%
CCCC(=O)Nc1cccc(-c2cn3c(C)csc3n2)c1	16%[46.1 µM]	.	-12	.	4%
COc1cc(/C=C/C(=O)N2CCN(CC(O)COc3ccccc3)CC2)cc(OC)c1OC (stereo not drawn)	-21%	-5%	-82*	-21%	?
CC(C)CN(C(=O)CN1CCOCC1)c1c(N)n(CC(C)C)c(=O)[nH]c1=O	5%	-23%	-72*	4%	-22%
Cc1cc(C)cc(NC(=O)Cn2c(=O)n(Cc3ccco3)c(=O)c3oc4ccccc4c32)c1	7%[46.1 µM]	.	-30	.	-12%
COc1ccc2[nH]cc(/C=C/c3cc[n+](C)cc3)c2c1	.	.	-92*	7.9µM*	-7%
O=C(COc1ccccc1)Nc1ccc2c(c1)Cc1cc(NC(=O)COc3ccccc3)ccc1-2	4%	-1%	-80*	?	-8%
O=C(Nc1ccc(Oc2ccccc2)cc1)c1csc([C@@H]2C[C@H](O)[C@@H](CO)O2)n1	.	.	-91*	.	?
Cc1cccc(NC(=O)c2cc(-c3cc(C)cc(C)c3O)n[nH]2)c1	.	.	?	11µM*	-10%
N#Cc1ncc(N=Cc2ccc(N(CCCl)CCCl)cc2)s1	0.71µM*	0.79µM*	-32	?	-27%
COc1ccc(NS(=O)(=O)c2cccc(C(=O)NNC(=O)NCCCl)c2)cc1	1%	-9%[46.1 µM]	-65*	-1%	14%
Cc1ccc(-c2cc(C(=O)Nc3ccncc3)c3ccccc3n2)cc1	?	?	7	6%	-8%
SMILES	LASV entry inh	MARV entry inh	HCMV inh	HCV inhibitor	FMDV antiviral
CSc1cccc(NC(=O)Cn2nnc(C(=O)NCCc3ccccc3)c2N)c1	5%[46.1 µM]	.	-24	.	-15%
Cc1ccc(NC(=O)CSc2ccccc2)cc1S(=O)(=O)N1CCOCC1	-8%	-8%	3	-3%	29%
C[n+]1ccc(/C=C/c2ccccc2O)c2ccccc21	-3%	3%[46.1 µM]	-97*	-18%	-14%
COc1ccc(NS(=O)(=O)c2cccc(NC(=O)COc3ccc(OC)cc3)c2)cc1	.	.	-32	?	7%
CCOC(=O)c1ccc(NC(=O)c2nsc3ccccc23)cc1	?	?	-78*	.	-12%
Cc1cccc(-n2ncc3c(N4CCN(c5ccccc5)CC4)ncnc32)c1	-47%[46.1 µM]	.	+	.	?
CCCCCCCCOc1ccc(C2CC(=O)NC2=O)cc1 (stereo not drawn)	.	.	20	25%	-7%
O=C(CN1C(=O)COc2ccccc21)NCCN1CCCC1	.	.	0	15%	-6%
COc1ccc(Br)cc1CNC(=O)c1cc2ccccn2n1	?	.	-13	.	10%
COC(=O)c1ccc(NS(=O)(=O)c2ccc3c(c2)n(C)c(=O)n3C)cc1	-8%	-2%	-12	6%	14%
O=C1c2[nH]nc(-c3ccccc3O)c2C(c2ccccc2F)N1Cc1ccco1 (stereo not drawn)	5.2µM*	-1%	-20	?	-21%
O=c1cc[nH]c2ccc(Cl)cc12	11%	18%	16	5%[8.37 µM]	-7%
CCOc1ncccc1C(=O)OCC(=O)Nc1ccc(C)c(S(=O)(=O)N2CCOCC2)c1	17%[46.1 µM]	-5%[46.1 µM]	-4	2.8µM*	19%
COc1ccc(Cn2c(=O)[nH]c3cc(C(=O)Nc4ccc(N5CCN(C)CC5)cc4)ccc32)cc1	0%	?	-26	?	-14%
CCOC(=O)c1ccc(NC(=O)c2ccccc2)cc1	11%	?	-21	?	.
CCC(c1nnnn1-c1ccc(OC)cc1)N1CCC(n2c(=O)[nH]c3ccccc32)CC1 (stereo not drawn)	.	.	-6	.	-20%
O=C(NCc1ccco1)c1ccc2c(c1)N(Cc1ccccc1F)C(=O)c1ccccc1S2=O (stereo not drawn)	-10%[46.1 µM]	-3%[46.1 µM]	-13	.	-22%
COc1ccc(-n2nnnc2C(CCc2ccccc2)N2CCC(n3c(=O)[nH]c4ccccc43)CC2)cc1 (stereo not drawn)	.	.	-95*	.	28µM*
CC(C)[C@@H]1CC[C@@H](C)CC1=O	.	.	.	.	-6%

Screens as filed in PubChem.
